Test results: PubChem BioAssay
Activity calls are given as the source filed them.

Legend:
[1] = tested on: PRMT1 (protein arginine N-methyltransferase 1); assay: small molecules binding arginine methyltransferase PRMT1 – biochemical, small-molecule microarray, 635 nm fluorescence, primary screen (AID 1088); conditions: higher = more signal;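 also: binding of Prmt1 protein to compounds spotted on small-molecule microarray slides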
[2] = growth effects on S. cerevisiae YJM789 – YJM789 clinical isolate, OD600, 24 h, basal, primary screen (AID 1089); conditions: higher = more signal, called active from +8 up or from −8 down;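 also: growth of clinical yeast isolate S. cerevisiae YJM 789 seeded 1000 cells per well; test concentration not given here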
[3] = S. pombe growth modifiers, basal conditions – strain 972, OD600, 24 h, no modulator, primary screen (AID 1090);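 also: basal condition with compound alone and no growth modifier present; test concentration not given here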; conditions: S. pombe 972 growth, higher = more signal, called active from +8 up or from −8 down
[4] = budding yeast growth modifiers under rapamycin – strain BY4716, OD600, 96 h, primary screen (AID 1091); also: test concentration not given here; conditions: S. cerevisiae BY4716 + rapamycin, higher = more signal, called active from +8 up or from −8 down
[5] = biological target: Torsin-1A-interacting protein 2 (Homo sapiens) (UniProt Q8NFQ8); assay: small molecules binding lysate-expressed LULL1 – cell lysate, human LULL1 lysate, 635/667 nm fluorescence, primary screen (AID 1092); conditions: small-molecule microarray, hLULL1 lysate binding, 635 nm fluorescence; higher = more signal;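 also: probe is lysate of COS7 cells overexpressing human LULL1; score merges per-feature 667 nm fluorescence with signal-to-noise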
[6] = optical density change of DRC41 E. coli – strain DRC41, OD650, 24 h, E. coli filamentation project, primary screen (AID 1093);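 also: MC1000 strain lacking acrAB efflux and sulA so SOS filamentation is blocked; test concentration not given here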; conditions: E. coli DRC41 growth, higher = more signal, called active from +8 up or from −8 down
[7] = probe aLefty2 binding to arrayed compounds – biochemical, biotinylated probe, 635/667 nm fluorescence, primary screen (AID 1094); conditions: small-molecule microarray, higher = more signal;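 also: score merges spot fluorescence near 667 nm with spot signal-to-noise ratio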
[8] = tested on: Noggin (protein binding on small-molecule microarray); assay: small molecules binding Noggin protein – biochemical, 635/667 nm fluorescence, primary screen (AID 1095); conditions: 635 nm fluorescence, higher = more signal;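 also: score merges 667 nm feature fluorescence with signal to noise over triplicate slides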
[9] = biological target: Neurogenic locus notch homolog protein 3 (Homo sapiens) (UniProt Q9UM47); assay: small molecules binding NOTCH3 protein – biochemical, 635/667 nm fluorescence, primary screen (AID 1096); conditions: small-molecule microarray, 635 nm fluorescence, higher = more signal
[10] = probe aEGFR binding to arrayed compounds – biochemical, biotinylated probe, 635/667 nm fluorescence, primary screen (AID 1097); conditions: small-molecule microarray, higher = more signal;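 also: probe is a biotinylated anti-EGFR antibody binding compounds printed on slides; score combines fluorescence near 667 nm and signal to noise of each spot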
[11] = tested on: Plasmodium falciparum Sir2 (PF13_0152, Sir2A); assay: Plasmodium falciparum Sir2A binding compounds – biochemical, small-molecule microarray, 635 nm fluorescence, primary screen (AID 1098); conditions: fluorescence 635 nm, higher = more signal;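 also: score merges spot fluorescence intensity with its signal-to-noise ratio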
[12] = probe aDKK1 binding to arrayed compounds – biochemical, biotinylated probe, 635/667 nm fluorescence, primary screen (AID 1099); conditions: small-molecule microarray, higher = more signal;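 also: score merges 667nm spot fluorescence with signal to noise across triplicate slides; reference of the scale not given here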
[13] = probe aCHRDL2 binding to arrayed compounds – biochemical, biotinylated probe, 635/667 nm fluorescence, primary screen (AID 1100); conditions: small-molecule microarray, higher = more signal
[14] = change in splice reporter luminescence, either direction, cell-based, HEK293, spliceosome inhibition project, primary screen (AID 1101); conditions: HEK293 splicing luciferase reporter, 24 h, higher = more signal, called active from +8 up or from −8 down;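 also: HEK293 cells carrying a splicing-competent luciferase reporter gene; test concentration not given here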
[15] = biological target: Fibroblast growth factor 10 (Homo sapiens) (UniProt O15520); assay: compounds binding fibroblast growth factor 10 – biochemical, small-molecule microarray, 635 nm fluorescence, primary screen (AID 1102); conditions: FGF10 binding, fluorescence 635 nm, higher = more signal
[16] = tested on: glycogen synthase kinase-3 (GSK3A per assay name; protocol says GSK3B); assay: compounds binding glycogen synthase kinase-3 – biochemical, small-molecule microarray, 635 nm fluorescence, GSK3A, primary screen (AID 1103); conditions: fluorescence 635 nm, higher = more signal; also: the record names both GSK3A and GSK3B
[17] = biological target: Epidermal growth factor receptor (Homo sapiens) (UniProt P00533); assay: compounds binding epidermal growth factor receptor – biochemical, small-molecule microarray, 635 nm fluorescence, primary screen (AID 1104); conditions: EGFR binding, higher = more signal;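 also: score merges 667 nm emission intensity with spot signal to noise over triplicate slides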
[18] = biological target: Follistatin-related protein 3 (Homo sapiens) (UniProt O95633); assay: compounds binding follistatin-related protein 3 – biochemical, small-molecule microarray, 635 nm fluorescence, primary screen (AID 1105); conditions: FSTL3 binding, higher = more signal;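 also: score merges emission near 667 nm and signal to noise per printed spot across three slides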
[19] = biological target: Dickkopf-related protein 1 (Homo sapiens) (UniProt O94907); assay: small molecules binding DKK1 protein – biochemical, small-molecule microarray, 635 nm fluorescence scan, primary screen (AID 1106); conditions: higher = more signal;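 also: score merges emission near 667 nm with signal to noise over three replicate slides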
[20] = tested on: Inhibin beta A chain (activin A); assay: small molecules binding activin A – biochemical, small-molecule microarray, 635 nm fluorescence scan, primary screen (AID 1107); conditions: INHBA, higher = more signal;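 also: mouse activin A protein probed at 4.33 µg/mL on printed slides; score merges bound-protein fluorescence near 667 nm with spot signal-to-noise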

Dickkopf-related protein 1 (Homo sapiens), sequence (O94907 whole entry, looked up): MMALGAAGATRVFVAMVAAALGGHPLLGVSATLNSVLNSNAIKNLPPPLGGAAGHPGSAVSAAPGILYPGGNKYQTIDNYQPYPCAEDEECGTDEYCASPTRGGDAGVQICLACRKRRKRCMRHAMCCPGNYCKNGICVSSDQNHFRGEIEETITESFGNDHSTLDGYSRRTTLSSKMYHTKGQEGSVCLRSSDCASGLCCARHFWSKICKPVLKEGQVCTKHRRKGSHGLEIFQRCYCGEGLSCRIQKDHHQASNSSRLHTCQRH
Fibroblast growth factor 10 (Homo sapiens), sequence (O15520 whole entry, looked up): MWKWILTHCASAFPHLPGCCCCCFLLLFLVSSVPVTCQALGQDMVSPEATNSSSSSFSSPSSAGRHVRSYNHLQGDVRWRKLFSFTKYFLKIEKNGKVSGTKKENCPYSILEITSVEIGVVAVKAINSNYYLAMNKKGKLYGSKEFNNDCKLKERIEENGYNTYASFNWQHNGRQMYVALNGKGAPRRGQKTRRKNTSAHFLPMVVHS
Torsin-1A-interacting protein 2 (Homo sapiens), sequence (Q8NFQ8 whole entry, looked up): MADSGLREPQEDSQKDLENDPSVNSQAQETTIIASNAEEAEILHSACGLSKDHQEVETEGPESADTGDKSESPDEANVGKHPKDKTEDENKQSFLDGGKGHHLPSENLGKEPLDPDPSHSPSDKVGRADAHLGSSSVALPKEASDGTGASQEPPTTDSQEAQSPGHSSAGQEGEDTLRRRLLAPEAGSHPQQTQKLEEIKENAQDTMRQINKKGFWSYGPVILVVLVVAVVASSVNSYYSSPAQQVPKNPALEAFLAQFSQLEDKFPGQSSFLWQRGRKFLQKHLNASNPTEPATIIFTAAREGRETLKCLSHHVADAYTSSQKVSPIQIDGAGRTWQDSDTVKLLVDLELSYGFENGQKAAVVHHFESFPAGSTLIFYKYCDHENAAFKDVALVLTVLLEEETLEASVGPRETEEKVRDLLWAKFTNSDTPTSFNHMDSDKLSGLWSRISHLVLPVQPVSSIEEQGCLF
Neurogenic locus notch homolog protein 3 (Homo sapiens), sequence (Q9UM47 whole entry, looked up): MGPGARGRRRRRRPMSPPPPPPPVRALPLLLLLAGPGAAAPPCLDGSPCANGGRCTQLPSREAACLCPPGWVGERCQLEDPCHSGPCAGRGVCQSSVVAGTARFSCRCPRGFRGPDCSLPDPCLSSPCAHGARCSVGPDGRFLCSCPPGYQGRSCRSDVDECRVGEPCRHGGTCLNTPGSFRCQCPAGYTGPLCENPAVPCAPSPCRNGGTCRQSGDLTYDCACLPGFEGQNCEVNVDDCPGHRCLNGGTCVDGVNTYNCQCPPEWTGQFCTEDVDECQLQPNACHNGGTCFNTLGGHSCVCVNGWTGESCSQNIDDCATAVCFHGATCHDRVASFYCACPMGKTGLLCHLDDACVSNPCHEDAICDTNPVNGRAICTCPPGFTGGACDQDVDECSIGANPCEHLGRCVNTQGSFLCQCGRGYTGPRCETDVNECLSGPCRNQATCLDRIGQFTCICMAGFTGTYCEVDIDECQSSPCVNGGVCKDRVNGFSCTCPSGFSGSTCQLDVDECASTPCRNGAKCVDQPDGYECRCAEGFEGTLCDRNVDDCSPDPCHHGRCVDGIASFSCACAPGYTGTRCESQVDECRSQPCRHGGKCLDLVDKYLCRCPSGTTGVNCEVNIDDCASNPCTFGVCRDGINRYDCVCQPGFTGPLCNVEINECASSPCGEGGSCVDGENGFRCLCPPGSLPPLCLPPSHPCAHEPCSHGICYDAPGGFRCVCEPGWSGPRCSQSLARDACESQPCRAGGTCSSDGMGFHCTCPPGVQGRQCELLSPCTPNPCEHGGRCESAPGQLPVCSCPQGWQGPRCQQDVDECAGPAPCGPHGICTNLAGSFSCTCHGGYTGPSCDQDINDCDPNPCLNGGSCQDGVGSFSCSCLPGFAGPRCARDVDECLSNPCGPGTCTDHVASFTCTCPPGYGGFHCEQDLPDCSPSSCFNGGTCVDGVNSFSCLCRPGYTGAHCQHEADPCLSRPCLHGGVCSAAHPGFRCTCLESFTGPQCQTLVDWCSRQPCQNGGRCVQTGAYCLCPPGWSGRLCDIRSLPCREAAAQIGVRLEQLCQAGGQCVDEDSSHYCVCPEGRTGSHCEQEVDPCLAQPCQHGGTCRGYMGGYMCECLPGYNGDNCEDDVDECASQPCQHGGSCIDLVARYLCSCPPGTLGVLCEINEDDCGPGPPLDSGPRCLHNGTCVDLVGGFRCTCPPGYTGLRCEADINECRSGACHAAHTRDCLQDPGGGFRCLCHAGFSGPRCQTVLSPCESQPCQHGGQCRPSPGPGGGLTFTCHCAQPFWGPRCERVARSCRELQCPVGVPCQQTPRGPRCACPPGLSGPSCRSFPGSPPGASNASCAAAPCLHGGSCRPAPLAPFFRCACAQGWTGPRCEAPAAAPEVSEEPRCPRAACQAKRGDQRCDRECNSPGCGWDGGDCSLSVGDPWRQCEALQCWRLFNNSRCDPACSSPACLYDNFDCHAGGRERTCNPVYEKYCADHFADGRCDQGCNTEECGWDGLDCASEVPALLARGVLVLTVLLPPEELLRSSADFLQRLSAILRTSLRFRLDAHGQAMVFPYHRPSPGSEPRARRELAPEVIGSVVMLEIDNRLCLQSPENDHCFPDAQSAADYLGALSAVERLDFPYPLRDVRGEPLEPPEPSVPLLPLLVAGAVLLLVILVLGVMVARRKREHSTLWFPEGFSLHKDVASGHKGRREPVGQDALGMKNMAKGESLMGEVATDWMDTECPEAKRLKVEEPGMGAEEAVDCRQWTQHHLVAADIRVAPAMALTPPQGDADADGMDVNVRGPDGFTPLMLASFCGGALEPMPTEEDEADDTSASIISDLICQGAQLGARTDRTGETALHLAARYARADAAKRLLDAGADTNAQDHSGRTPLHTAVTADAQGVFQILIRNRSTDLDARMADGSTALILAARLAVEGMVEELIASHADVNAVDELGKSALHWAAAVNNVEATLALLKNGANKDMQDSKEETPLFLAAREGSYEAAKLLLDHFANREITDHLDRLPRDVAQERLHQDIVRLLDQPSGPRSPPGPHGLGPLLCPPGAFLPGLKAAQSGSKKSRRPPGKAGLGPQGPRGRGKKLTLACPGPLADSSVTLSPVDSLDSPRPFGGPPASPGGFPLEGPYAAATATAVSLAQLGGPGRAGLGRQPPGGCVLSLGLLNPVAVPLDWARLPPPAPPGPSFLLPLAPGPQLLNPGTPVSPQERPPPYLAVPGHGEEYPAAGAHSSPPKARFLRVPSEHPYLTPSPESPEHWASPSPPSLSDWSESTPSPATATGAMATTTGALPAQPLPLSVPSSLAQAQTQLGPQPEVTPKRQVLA
Follistatin-related protein 3 (Homo sapiens), sequence (O95633 whole entry, looked up): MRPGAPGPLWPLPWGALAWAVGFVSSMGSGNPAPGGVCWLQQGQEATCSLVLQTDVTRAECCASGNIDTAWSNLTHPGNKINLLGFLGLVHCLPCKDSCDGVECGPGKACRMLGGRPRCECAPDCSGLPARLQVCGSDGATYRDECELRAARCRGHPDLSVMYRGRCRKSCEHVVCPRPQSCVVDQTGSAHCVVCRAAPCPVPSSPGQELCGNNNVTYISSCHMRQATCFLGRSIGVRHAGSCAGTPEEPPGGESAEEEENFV
Epidermal growth factor receptor (Homo sapiens), sequence (P00533 whole entry, looked up): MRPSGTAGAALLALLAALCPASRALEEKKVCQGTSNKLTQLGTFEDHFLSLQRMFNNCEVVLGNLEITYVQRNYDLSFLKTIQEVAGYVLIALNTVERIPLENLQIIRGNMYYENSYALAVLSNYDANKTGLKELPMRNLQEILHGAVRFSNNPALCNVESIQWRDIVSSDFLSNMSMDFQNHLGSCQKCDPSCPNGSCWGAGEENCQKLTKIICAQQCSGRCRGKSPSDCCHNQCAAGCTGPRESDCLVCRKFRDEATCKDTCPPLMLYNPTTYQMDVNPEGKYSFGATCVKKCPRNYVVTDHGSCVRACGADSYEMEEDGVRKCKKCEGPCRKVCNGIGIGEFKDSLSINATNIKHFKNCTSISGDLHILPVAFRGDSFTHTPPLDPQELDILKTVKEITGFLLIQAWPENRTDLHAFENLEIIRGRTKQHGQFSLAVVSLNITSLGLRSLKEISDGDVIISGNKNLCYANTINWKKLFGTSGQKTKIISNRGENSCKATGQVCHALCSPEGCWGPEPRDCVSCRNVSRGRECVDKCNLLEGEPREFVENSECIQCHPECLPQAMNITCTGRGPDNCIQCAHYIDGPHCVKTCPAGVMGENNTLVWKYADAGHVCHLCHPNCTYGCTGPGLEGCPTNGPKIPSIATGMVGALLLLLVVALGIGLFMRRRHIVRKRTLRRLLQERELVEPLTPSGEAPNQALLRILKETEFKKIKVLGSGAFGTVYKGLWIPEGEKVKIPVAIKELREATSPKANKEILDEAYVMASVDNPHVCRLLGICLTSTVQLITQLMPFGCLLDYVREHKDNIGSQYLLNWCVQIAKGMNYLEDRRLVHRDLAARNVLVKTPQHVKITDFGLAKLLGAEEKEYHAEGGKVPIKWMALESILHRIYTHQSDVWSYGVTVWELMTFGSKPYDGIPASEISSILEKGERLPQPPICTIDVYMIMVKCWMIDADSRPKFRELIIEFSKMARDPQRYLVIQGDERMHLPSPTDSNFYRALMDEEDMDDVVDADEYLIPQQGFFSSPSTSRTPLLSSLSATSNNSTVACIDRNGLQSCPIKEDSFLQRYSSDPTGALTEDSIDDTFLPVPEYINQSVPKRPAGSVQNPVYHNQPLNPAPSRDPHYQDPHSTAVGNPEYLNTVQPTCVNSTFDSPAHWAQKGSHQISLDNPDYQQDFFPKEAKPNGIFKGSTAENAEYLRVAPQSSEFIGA

SMILES	composite z-score [1]	z-score [2]	z-score [3]	z-score [4]	composite z-score [5]	z-score [6]	composite z-score [7]	composite z-score [8]	composite z-score [9]	composite z-score [10]	composite z-score [11]	composite z-score [12]	composite z-score [13]	z-score [14]	composite z-score [15]	composite z-score [16]	composite z-score [17]	composite z-score [18]	composite z-score [19]	composite z-score [20]
O=C1C2C=CC(C(O)c3ccc(I)cc3)N(Nc3ccccc3)C2C(=O)N1c1ccccc1 (stereo not given)	1.34	-0.165 (inactive)	0.912 (inactive)	0.879 (inactive)	3.31	-0.882 (inactive)	0.265	-0.369	0.82	0.0352	1.1	1.06	1.21	0.189 (inactive)	0.455	1.29	0.0244	0.859	0.263	1.06
CC(=O)n1cc(C(O)C2C=CC3C(=O)N(c4ccccc4)C(=O)C3N2Nc2ccc(C(C)C)cc2)c2ccccc21 (stereo not given)	1.22	-0.314 (inactive)	0.713 (inactive)	0.0496 (inactive)	3.27	-0.811 (inactive)	0.353	-0.706	1.04	0.0786	1.17	0.389	0.883	0.811 (inactive)	0.881	1.1	0.281	0.766	0.076	1.02
CCOC(=O)C1=CCC(c2ccccc2)N(S(=O)(=O)c2ccc([N+](=O)[O-])cc2)C1 (stereo not given)	-0.411	0.687 (inactive)	0.668 (inactive)	1.25 (inactive)	1.33	-0.319 (inactive)	-0.0081	-0.578	0.0968	0.0506	-0.0755	0.36	0.507	-0.33 (inactive)	-0.16	0.265	0.0475	0.163	-0.115	0.918
C=C(COC)C(=O)CC[C@@H](OC(=O)c1cccnc1)c1ccccc1OCCO	0.409	-0.587 (inactive)	-1.7 (inactive)	-0.369 (inactive)	-0.135	0.0506 (inactive)	0.0789	0.879	-0.302	-0.0828	1.4	0.403	0.647	0.591 (inactive)	0.694	-0.0625	-0.333	0.529	0.18	1.51
COc1cc(NN2C(C(O)c3ccccc3)C=CC3C(=O)N(C)C(=O)C32)cc(OC)c1OC (stereo not given)	1.53	0.679 (inactive)	0.529 (inactive)	0.328 (inactive)	2.98	-0.852 (inactive)	0.12	0.27	0.832	-0.0581	0.618	0.195	0.8	-0.676 (inactive)	0.422	0.843	0.187	0.362	-0.186	0.784
CO[C@H]1O[C@H](CO)[C@@H](OC(=O)c2ccc(Br)cc2)[C@@H]2OC(=O)[C@H](Cc3ccccc3)C/C=C/C[C@@H](Cc3ccccc3)C(=O)O[C@@H]12	0.965	-1.92 (inactive)	-1.19 (inactive)	0.161 (inactive)	1.63	2.14 (inactive)	0.13	0.413	0.181	-0.176	1.14	-0.407	0.0962	-0.511 (inactive)	0.583	0.186	0.287	0.435	0.214	1.24
COc1cc(NN2C(C(O)C3CCCCC3)C=CC3C(=O)N(C)C(=O)C32)cc(OC)c1OC (stereo not given)	1.48	0.137 (inactive)	0.169 (inactive)	0.0624 (inactive)	3.46	-0.853 (inactive)	0.855	-0.0279	1.09	0.186	1.04	1.05	1.1	1.1 (inactive)	0.144	1.17	0.203	1.06	-1.47	0.823
COc1cccc(/C=C(\C#N)C(=O)Nc2c(C)n(C)n(-c3ccccc3)c2=O)c1	0.564	-1.58 (inactive)	-0.958 (inactive)	-0.978 (inactive)	2.66	-0.23 (inactive)	0.0852	0.161	0.539	-0.0828	0.129	-0.0045	0.0654	-0.238 (inactive)	0.179	0.497	0.413	0.447	0.0952	0.141
CN1C(=O)C2C(C1=O)C1C=C(CCCO)C2C(C2CC2)N1Cc1cc2c(cc1Br)OCO2 (stereo not given)	0.84	-3.43 (inactive)	-1.03 (inactive)	-0.932 (inactive)	2.82	0.307 (inactive)	0.183	0.304	0.699	0.0185	0.553	-0.272	0.288	-0.0854 (inactive)	0.357	0.963	-0.0564	-0.0617	0.107	1.36
C=C(CCCC)C(=O)CC[C@H](OC(C)=O)c1ccc(OCCO)cc1	-0.0507	-1.62 (inactive)	-6.78 (inactive)	-2.54 (inactive)	-0.835	2.19 (inactive)	-0.269	-0.469	-0.829	-0.16	0.56	-0.262	0.0984	-0.942 (inactive)	-0.509	-1.24	-0.448	-0.746	-0.8	-0.146
C=C[C@@H](OC)[C@H](OC(=O)Nc1ccc(OC)cc1)c1ccc(OC)c(O)c1	-0.391	0.239 (inactive)	-0.375 (inactive)	-0.901 (inactive)	1.04	0.234 (inactive)	-0.124	-0.527	-0.449	-0.25	-1.1	-0.259	0.601	-0.657 (inactive)	-0.818	-0.465	-0.75	-1.11	-0.642	-0.267
